The record followed here is PubChem BioAssay (NCI).

Test systems include SN12C renal; UO-31 renal; ACHN renal; CAKI-1 renal; A498 renal; CCRF-CEM leukemia; MOLT-4 leukemia; TK-10 renal; SR leukemia.
What all share (assay): NCI-60 one-dose screen, 48 h (100 = growth as untreated, 0 = no growth, -100 = all killed)
Conditions in all cases: 10 µM unless noted

The panel holds about 83,000 compounds, 20% with a hit somewhere; the sample as a whole holds those more often.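 Method: cells in 96-well plates; compound added at one concentration; 48 h incubation; percent growth measured; values under 10 scored active.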 Values without a mark were called inactive. Active and inactive are the calls of the source.

Turning to `COc1cc(/C=C/C(=O)Nc2ccc3c(c2)/C(=C\c2cccn2C)C(=O)N3)cc(OC)c1OC`, the growth in the test on SN12C renal is 41.2%; in the test with UO-31 renal it was 28.3%; with ACHN renal it was 54.9%; in the test on CAKI-1 renal it was 52.1%; in the test on A498 renal it was 46.8%; in the test with CCRF-CEM leukemia, 31.9%. Besides, in the test with MOLT-4 leukemia, the growth is 50.8%.

Regarding `O=C(OCCBr)c1ccc(Cl)c([N+](=O)[O-])c1`, the growth in the test with SN12C renal is 102%; in the test with UO-31 renal, 88.9%; with TK-10 renal it was 106%; in the test on ACHN renal, 104%; with A498 renal, 97.6%; in the test with MOLT-4 leukemia it was 83.7%. The growth in the test with SR leukemia was 86.5%.

As to `O=C(Nc1nc(-c2ccccc2)cs1)c1cc(O)c(O)c(O)c1`, the growth in the test with SN12C renal is 50.5%; in the test with UO-31 renal, 24.6%; in the test with ACHN renal it was 40.3%; with CAKI-1 renal, 26.4%; in the test with A498 renal, 85.9%; with CCRF-CEM leukemia, 9.11% (active). The growth was 17.1% in the test with MOLT-4 leukemia and 8.07% (active) in the test with SR leukemia.

With `CC(C)(C)c1cc(O)c(O)c(C(C)(C)C)c1`, the growth with SN12C renal was 60.3%; in the test on UO-31 renal it was 27.3%; in the test with TK-10 renal, 35.8%; in the test with ACHN renal, 18.3%; in the test with A498 renal, 60.6%; in the test with MOLT-4 leukemia it was 6.61% (active). Further, the growth in the test on SR leukemia was 11.2%.

Regarding `CN(C(=O)c1ccccc1)N(C)C(=O)c1ccccc1`, the growth is 105% in the test with SN12C renal; 93.2% in the test with UO-31 renal; 105% in the test with TK-10 renal; 106% in the test on ACHN renal; 100% in the test on A498 renal; 88.6% in the test on MOLT-4 leukemia. The growth in the test with SR leukemia was 92.8%.

As to `N#CCCN(CCO)c1ccccc1`, the growth is 97.6% with SN12C renal; 89.5% with UO-31 renal; 93.7% in the test with TK-10 renal; 106% in the test with ACHN renal; 96.4% in the test with A498 renal; 90% in the test with MOLT-4 leukemia. In the test on SR leukemia, the growth was 86.3%.

Take `CC1(C)OC(=O)C(=Cc2ccccc2Br)C(=O)O1`: the growth in the test with SN12C renal is 96.6%; with UO-31 renal, 92.2%; with ACHN renal, 102%; in the test on CAKI-1 renal it was 94.8%; with A498 renal, 105%; with CCRF-CEM leukemia, 98.2%. Also, the growth with SR leukemia was 79.7%.

`COc1cc(C2=NN(C(C)=O)C(c3ccc(OC(C)=O)cc3OC(C)=O)O2)c(OC(C)=O)c2ccccc12` (stereo not drawn): the growth with SN12C renal was 19.1%; with UO-31 renal, 5.38% (active); in the test on ACHN renal, 16.3%; with CAKI-1 renal it was 8.08% (active); in the test with A498 renal it was 25.2%; in the test with CCRF-CEM leukemia, -1.14% (active). The growth is -2.56% (active) in the test with MOLT-4 leukemia and 2.88% (active) in the test on SR leukemia.

On to `CCCCCCCCCCCCCCCCCc1nccn1CCO`, for which the growth with SN12C renal was 52.2%; with UO-31 renal it was 47.5%; in the test with TK-10 renal it was 112%; in the test with ACHN renal, 63.7%; in the test with A498 renal it was 72.5%; in the test with CCRF-CEM leukemia, 79.7%. The growth in the test on MOLT-4 leukemia was 65.6%.

As for `O=C(Nc1nc(-c2ccc(Cl)cc2)cs1)c1cc(O)c(O)c(O)c1`, the growth is 22.6% in the test on SN12C renal; 6.01% (active) with UO-31 renal; 15.9% in the test with ACHN renal; 8.69% (active) in the test on CAKI-1 renal; 77.1% in the test with A498 renal; 8.08% (active) in the test on CCRF-CEM leukemia. Also, the growth in the test on MOLT-4 leukemia was 4.68% (active); with SR leukemia, 0.551% (active).

For the compound `COc1ccc(-c2csc(NC(=O)c3cc(O)c(O)c(O)c3)n2)cc1`, the growth was 64.8% in the test with SN12C renal; 30.3% with UO-31 renal; 36% in the test with ACHN renal; 38.6% with CAKI-1 renal; 112% with A498 renal; 18.5% in the test with CCRF-CEM leukemia. The growth in the test on MOLT-4 leukemia is 28%.

For `CCC1(c2ccccc2)Oc2ccccc2-n2c(C#N)c3ccccc3c2C1=O` (stereo not drawn), the growth in the test on SN12C renal was 95.6%; in the test on UO-31 renal, 86.6%; in the test on ACHN renal, 96.5%; with CAKI-1 renal, 100%; with A498 renal, 97%; with CCRF-CEM leukemia it was 95.6%. Moreover, the growth in the test with MOLT-4 leukemia was 91%; in the test with SR leukemia, 89.2%.

For `COC(=O)c1ccc2c(c1)nc(-c1ccc(O)c(OC)c1)n2-c1cc(C(C)(C)C)[nH]n1`, the growth is 97.7% with SN12C renal; 50.9% in the test with UO-31 renal; 116% with TK-10 renal; 108% in the test with ACHN renal; 90.5% in the test on A498 renal; 93.1% in the test on CCRF-CEM leukemia. For the same compound, the growth in the test on MOLT-4 leukemia was 81.2%.

On to `COc1cc(/C=C/C(=O)c2c(-c3ccc(F)cc3)nc3sc(C)nn23)cc(OC)c1OC`, for which the growth in the test with SN12C renal is 35.9%; in the test with UO-31 renal it was 21.5%; in the test on ACHN renal, 24.6%; in the test on CAKI-1 renal, 15.2%; in the test on A498 renal, 85.2%; with CCRF-CEM leukemia, -9.53% (active). Moreover, the growth in the test on MOLT-4 leukemia was 13.4%; with SR leukemia it was 4.81% (active).
